This is part of a sample that, as a whole, favours compounds with a hit. Of some 83,000 tested, about 20% had one in any assay.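 Compound tested at a single concentration for 48 hours in 96-well plates; a percent growth value below 10 was scored as active.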 Active and inactive are the calls of the source.

The first test has as its system HCT-15 colon. Put plainly: NCI-60 one-dose screen, 48 h (100 = growth as untreated, 0 = no growth, -100 = all killed). Conditions: 10 µM unless noted.
As for `Clc1ccc([I+]c2ccc(Cl)cc2Cl)c(Cl)c1`, the growth is 30.2% (inactive).

On to `Cc1ccc(C2=NN(c3ccc(S(N)(=O)=O)cc3)C(c3cn(-c4ccccc4)nc3-c3ccccc3)C2)cc1` (stereo unspecified), for which the growth was 74.3% (inactive).

As to `N#CC1=C(N)OC2=C(C(=O)CCC2)C1c1ccco1` (stereo unspecified), the growth was 104% (inactive).

Turning to `COC1=CC(c2ccc[nH]2)=N/C1=C\c1[nH]c(C)c(C(=O)CCCCC(=O)Oc2ccc3c(c2)CCC2C3CC[C@]3(C)[C@@H](O)CC[C@@H]23)c1C` (stereo partly specified), the growth is 37.1% (inactive).

For `COc1ccc(NC(=O)CSc2nc3ccccc3c(=O)n2Cc2cc(OC)c(OC)c(OC)c2)cc1`, the growth is 89.5% (inactive).

On to `Nc1c(C(=O)Nc2c(Cl)cccc2Cl)sc2nc3c(cc12)CCCCC3`, for which the growth was 32.5% (inactive).

Consider `O=C(CN1CCN(c2cc3c(cc2F)c(=O)c(C(=O)O)cn3C2CC2)CC1)Nc1ccc(C(=O)/C=C/c2ccccc2)cc1`, for which the growth was 56.8% (inactive).

As for `COc1cc(/C=C/C(=O)c2ccc(NC(=O)CN3CCN(c4cc5c(cc4F)c(=O)c(C(=O)O)cn5C4CC4)CC3)cc2)cc(OC)c1OC`, the growth was 18.2% (inactive).

With `NC(=O)c1c(NC(=O)c2ccc(OCC3CCCO3)cc2)sc2c1CCCC2` (stereo unspecified), the growth was 101% (inactive).

Consider `COc1ccc(/C=C/C(=O)OCC(=O)NNC(=O)c2ccccc2)cc1OC`, for which the growth is 108% (inactive).

With `Cc1sc(N=Nc2ccc(N(C)C)cc2)[n+]([O-])c1C`, the growth is 100% (inactive).

Consider `O=C(/C=C/c1ccccc1)n1c(-c2ccc(Cl)cc2)nc2ccccc21`, for which the growth is -24.8% (active).

`COC(=O)[C@H]1[C@H](OC)[C@@H](OC(=O)/C=C/c2ccncc2)CC2CN3CCc4c([nH]c5cc(OC)ccc45)[C@@H]3C[C@@H]21` (stereo partly specified): the growth was 75.5% (inactive).

Consider `O=C1Nc2ccc(Br)cc2C1=N/C=c1\[nH]c(=O)/c(=C/c2ccc(Cl)cc2)s1`, for which the growth was 90.3% (inactive).

`Nc1c(C(=O)Nc2cccc(C(F)(F)F)c2)sc2nc3c(cc12)CCCCC3`: the growth is 50.5% (inactive).

On to `COc1cc(/C=C2\C=C(c3ccc(F)cc3)N(Cc3ccccc3)C2=O)cc(OC)c1OC`, for which the growth is 53.6% (inactive).

Consider `Clc1nc(Cl)c2ncn(C/C=C/Cn3cnc4c(Cl)nc(Cl)nc43)c2n1`, for which the growth is 50.1% (inactive).

With `NC(C(=O)O)C(O)c1ccc(OCc2ccccc2)c(OCc2ccccc2)c1` (stereo unspecified), the growth is 97.6% (inactive).

Turning to `Nc1c(C(=O)Nc2ccccc2)sc2nc3c(cc12)CCC3`, the growth was 55.7% (inactive).

As to `COc1ccc(/C=C/c2cc(N3CCOCC3)c3cc(F)c(F)cc3n2)cc1OC`, the growth was 30% (inactive).

Consider `O=[N+]([O-])c1cccc(-c2cc(-c3cc(Br)ccc3O)[nH]n2)c1`, for which the growth is 15.6% (inactive).

For `COC1=CC(c2ccc[nH]2)=N/C1=C\c1[nH]c(C)c(C(=O)CCC(=O)Oc2ccc3c(c2)CCC2C3CC[C@]3(C)[C@@H](O)CC[C@@H]23)c1C` (stereo partly specified), the growth was -48% (active).

Turning to `COc1ccc(C2=NN(c3ccc(S(N)(=O)=O)cc3)C(c3cn(-c4ccccc4)nc3-c3ccc(Cl)cc3)C2)cc1` (stereo unspecified), the growth is 80.8% (inactive).

Turning to `COc1cc(CCn2nnc3c(NCCCCO)ncnc32)cc(OC)c1`, the growth was 102% (inactive).

Consider `Clc1ccc(-c2nc(-c3ccco3)cn3ccnc23)cc1`, for which the growth is 50.1% (inactive).

For `O=C(c1ccncc1)N1N=C(c2ccc(Cl)cc2)CC1c1c[nH]c2ccccc12` (stereo unspecified), the growth was 93.6% (inactive).

Regarding `COc1ccc(-c2cn[nH]c2-c2cc(OC)c3c(c2)OCCO3)cc1`, the growth is 20.7% (inactive).

For `O=S(=O)(c1ccccc1)n1ccc(-c2ccc3c(c2)CCO3)n1`, the growth was 92.8% (inactive).

In the case of `COC1=CC(c2ccc[nH]2)=N/C1=C\c1[nH]c(C)c(C(=O)CCCCC(=O)NCc2ccccc2)c1C`, the growth is -19.5% (active).

As to `Nc1c(C(=O)Nc2cccc([N+](=O)[O-])c2)sc2nc3c(cc12)C(O)CCC3` (stereo unspecified), the growth is 39.9% (inactive).

Consider `COc1cccc(NC(=O)c2sc3nc4c(cc3c2N)CCCC4)c1`, for which the growth was 20.8% (inactive).

Consider `O=C(Nc1cccc(C(F)(F)F)c1)Nc1ccc(OCc2nnc(-c3ccccc3)o2)c(F)c1`, for which the growth was 26.7% (inactive).

For `CC(=O)Nc1nc(C(=O)N2N=C(C)/C(=C/c3ccc(Cl)cc3)C2=O)cs1`, the growth was 100% (inactive).

Turning to `COc1cc(C(=O)OCCCCCCCCCCC[P+](c2ccccc2)(c2ccccc2)c2ccccc2)ccc1O`, the growth was 0.0119% (active).

On to `O=C(NCCCN1CCN(CCCNC(=O)C2CCCCC2)CC1)C1CCCCC1`, for which the growth is 97.5% (inactive).

Take `COc1cc2c(cc1OC)C1(C)N(CC2)C(=O)OC1(C)C` (stereo unspecified): the growth is 101% (inactive).

With `CCCCCc1c(C)[nH]c(/C=c2\[nH]/c(=C3/C=c4ccccc4=N3)cc2OC)c1C`, the growth was -29.8% (active).

Turning to `COc1cc(-c2n[nH]nc2-c2ccc3c(c2)OCCO3)cc(OC)c1OC`, the growth was 6.81% (active).

In another test the test system is HT29 colon. The test is described as above. Conditions: 10 µM unless noted.
For `Clc1ccc([I+]c2ccc(Cl)cc2Cl)c(Cl)c1`, the growth is -26.8% (active).

In the case of `Cc1ccc(C2=NN(c3ccc(S(N)(=O)=O)cc3)C(c3cn(-c4ccccc4)nc3-c3ccccc3)C2)cc1` (stereo unspecified), the growth is 46.3% (inactive).

On to `N#CC1=C(N)OC2=C(C(=O)CCC2)C1c1ccco1` (stereo unspecified), for which the growth is 109% (inactive).

Take `COC1=CC(c2ccc[nH]2)=N/C1=C\c1[nH]c(C)c(C(=O)CCCCC(=O)Oc2ccc3c(c2)CCC2C3CC[C@]3(C)[C@@H](O)CC[C@@H]23)c1C` (stereo partly specified): the growth was 38.7% (inactive).

Consider `COc1ccc(NC(=O)CSc2nc3ccccc3c(=O)n2Cc2cc(OC)c(OC)c(OC)c2)cc1`, for which the growth is 110% (inactive).

Turning to `Nc1c(C(=O)Nc2c(Cl)cccc2Cl)sc2nc3c(cc12)CCCCC3`, the growth was 34.1% (inactive).

As for `O=C(CN1CCN(c2cc3c(cc2F)c(=O)c(C(=O)O)cn3C2CC2)CC1)Nc1ccc(C(=O)/C=C/c2ccccc2)cc1`, the growth was 11.4% (inactive).

As for `COc1cc(/C=C/C(=O)c2ccc(NC(=O)CN3CCN(c4cc5c(cc4F)c(=O)c(C(=O)O)cn5C4CC4)CC3)cc2)cc(OC)c1OC`, the growth is -3.37% (active).

`NC(=O)c1c(NC(=O)c2ccc(OCC3CCCO3)cc2)sc2c1CCCC2` (stereo unspecified): the growth was 105% (inactive).

`COc1ccc(/C=C/C(=O)OCC(=O)NNC(=O)c2ccccc2)cc1OC`: the growth is 105% (inactive).

On to `Cc1sc(N=Nc2ccc(N(C)C)cc2)[n+]([O-])c1C`, for which the growth was 103% (inactive).

As to `O=C(/C=C/c1ccccc1)n1c(-c2ccc(Cl)cc2)nc2ccccc21`, the growth was -40.6% (active).

Turning to `COC(=O)[C@H]1[C@H](OC)[C@@H](OC(=O)/C=C/c2ccncc2)CC2CN3CCc4c([nH]c5cc(OC)ccc45)[C@@H]3C[C@@H]21` (stereo partly specified), the growth is 68.9% (inactive).

As for `O=C1Nc2ccc(Br)cc2C1=N/C=c1\[nH]c(=O)/c(=C/c2ccc(Cl)cc2)s1`, the growth was 97.9% (inactive).

In the case of `Nc1c(C(=O)Nc2cccc(C(F)(F)F)c2)sc2nc3c(cc12)CCCCC3`, the growth is 20.6% (inactive).

Turning to `COc1cc(/C=C2\C=C(c3ccc(F)cc3)N(Cc3ccccc3)C2=O)cc(OC)c1OC`, the growth was 78.9% (inactive).

Regarding `Clc1nc(Cl)c2ncn(C/C=C/Cn3cnc4c(Cl)nc(Cl)nc43)c2n1`, the growth was 48% (inactive).

Consider `NC(C(=O)O)C(O)c1ccc(OCc2ccccc2)c(OCc2ccccc2)c1` (stereo unspecified), for which the growth was 97.3% (inactive).

Turning to `Nc1c(C(=O)Nc2ccccc2)sc2nc3c(cc12)CCC3`, the growth is 88% (inactive).

As for `COc1ccc(/C=C/c2cc(N3CCOCC3)c3cc(F)c(F)cc3n2)cc1OC`, the growth is 38.9% (inactive).

For the molecule `O=[N+]([O-])c1cccc(-c2cc(-c3cc(Br)ccc3O)[nH]n2)c1`, the growth was 48.3% (inactive).

As to `COC1=CC(c2ccc[nH]2)=N/C1=C\c1[nH]c(C)c(C(=O)CCC(=O)Oc2ccc3c(c2)CCC2C3CC[C@]3(C)[C@@H](O)CC[C@@H]23)c1C` (stereo partly specified), the growth is 6.68% (active).

`COc1ccc(C2=NN(c3ccc(S(N)(=O)=O)cc3)C(c3cn(-c4ccccc4)nc3-c3ccc(Cl)cc3)C2)cc1` (stereo unspecified): the growth is 82.6% (inactive).

As to `COc1cc(CCn2nnc3c(NCCCCO)ncnc32)cc(OC)c1`, the growth is 112% (inactive).

Regarding `Clc1ccc(-c2nc(-c3ccco3)cn3ccnc23)cc1`, the growth is 40.3% (inactive).

In the case of `O=C(c1ccncc1)N1N=C(c2ccc(Cl)cc2)CC1c1c[nH]c2ccccc12` (stereo unspecified), the growth is 101% (inactive).

For the molecule `COc1ccc(-c2cn[nH]c2-c2cc(OC)c3c(c2)OCCO3)cc1`, the growth was 1.7% (active).

On to `O=S(=O)(c1ccccc1)n1ccc(-c2ccc3c(c2)CCO3)n1`, for which the growth was 92.8% (inactive).

Consider `COC1=CC(c2ccc[nH]2)=N/C1=C\c1[nH]c(C)c(C(=O)CCCCC(=O)NCc2ccccc2)c1C`, for which the growth was -49% (active).

Regarding `Nc1c(C(=O)Nc2cccc([N+](=O)[O-])c2)sc2nc3c(cc12)C(O)CCC3` (stereo unspecified), the growth is 17.4% (inactive).

As for `COc1cccc(NC(=O)c2sc3nc4c(cc3c2N)CCCC4)c1`, the growth is 41.5% (inactive).

For the molecule `O=C(Nc1cccc(C(F)(F)F)c1)Nc1ccc(OCc2nnc(-c3ccccc3)o2)c(F)c1`, the growth is 43.2% (inactive).

With `CC(=O)Nc1nc(C(=O)N2N=C(C)/C(=C/c3ccc(Cl)cc3)C2=O)cs1`, the growth is 108% (inactive).

Regarding `COc1cc(C(=O)OCCCCCCCCCCC[P+](c2ccccc2)(c2ccccc2)c2ccccc2)ccc1O`, the growth was 1.83% (active).

For the molecule `O=C(NCCCN1CCN(CCCNC(=O)C2CCCCC2)CC1)C1CCCCC1`, the growth is 108% (inactive).

For `COc1cc2c(cc1OC)C1(C)N(CC2)C(=O)OC1(C)C` (stereo unspecified), the growth was 115% (inactive).

As for `CCCCCc1c(C)[nH]c(/C=c2\[nH]/c(=C3/C=c4ccccc4=N3)cc2OC)c1C`, the growth was -13.4% (active).

With `COc1cc(-c2n[nH]nc2-c2ccc3c(c2)OCCO3)cc(OC)c1OC`, the growth was -12.7% (active).

For the origin of these results see PubChem BioAssay (NCI).
